# Pol eta inh: DNA polymerase eta (human) inhibition. Potency, µM (highest dose often 114 µM), most hits filed as inhibitors. recombinant Pol eta, fluorescent DNA replication assay. hit rate 1.2% among 390,000
#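 Pol eta at 10 nM preincubated with compounds 15 min at room temperature; reaction started with fluorescent substrate (50 nM final) and read kinetically at 0 and 10 min.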
# L3MBTL1 block: blocks human L3MBTL1; AID 485360; Q9Y468; Potency, µM (titrated, usually from 57.1 µM), most hits filed as inhibitors; AlphaScreen L3MBTL1–H3K9me1 peptide binding; hit rate 0.66% among 230,000; note: nearly all actives have a fitted effect of over 60% in size
#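 Displacement of a biotinylated histone H3(1-15) peptide monomethylated at Lys9 (75 nM) from L3MBTL1 (50 nM) was measured by AlphaScreen after a 30 min room-temperature compound incubation; cefsulodin titration served as intraplate control.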
# Pol beta inh: inhibitors of human DNA polymerase beta. P06746. AID 485314. Potency, µM (top dose mostly 114 µM), actives largely listed as inhibitors. Pol beta primer extension/strand displacement, fluorescence kinetic. hit rate 1.3% among 340,000
#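 Values derive from four-parameter Hill fits of normalized kinetic data: reads at 0 and 10 min following addition of 50 nM substrate to 10 nM Pol beta preincubated 15 min with compound.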
# POLK inh: DNA polymerase kappa (human) inhibition; hit rate 0.53% among 400,000; purified Pol kappa, fluorescent DNA synthesis assay, 10 min; Q9UBT6; Potency, µM (titrated, usually from 107 µM), hits mostly inhibitors
#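 Kinetic fluorescence readout at 0 and 10 min followed reaction start with substrate at 50 nM final. Beforehand, enzyme (10 nM Pol kappa) stood 15 min with compound at room temperature; buffer-only wells were negative controls.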
# Pol iota inh: blocks human DNA polymerase iota activity. Q9UNA4. Potency, µM (series often up to 115 µM), most hits filed as inhibitors. Pol iota fluorescent replication assay, 10 min. hit rate 1% among 390,000
# Target sequence (Q9UNA4 whole entry, looked up): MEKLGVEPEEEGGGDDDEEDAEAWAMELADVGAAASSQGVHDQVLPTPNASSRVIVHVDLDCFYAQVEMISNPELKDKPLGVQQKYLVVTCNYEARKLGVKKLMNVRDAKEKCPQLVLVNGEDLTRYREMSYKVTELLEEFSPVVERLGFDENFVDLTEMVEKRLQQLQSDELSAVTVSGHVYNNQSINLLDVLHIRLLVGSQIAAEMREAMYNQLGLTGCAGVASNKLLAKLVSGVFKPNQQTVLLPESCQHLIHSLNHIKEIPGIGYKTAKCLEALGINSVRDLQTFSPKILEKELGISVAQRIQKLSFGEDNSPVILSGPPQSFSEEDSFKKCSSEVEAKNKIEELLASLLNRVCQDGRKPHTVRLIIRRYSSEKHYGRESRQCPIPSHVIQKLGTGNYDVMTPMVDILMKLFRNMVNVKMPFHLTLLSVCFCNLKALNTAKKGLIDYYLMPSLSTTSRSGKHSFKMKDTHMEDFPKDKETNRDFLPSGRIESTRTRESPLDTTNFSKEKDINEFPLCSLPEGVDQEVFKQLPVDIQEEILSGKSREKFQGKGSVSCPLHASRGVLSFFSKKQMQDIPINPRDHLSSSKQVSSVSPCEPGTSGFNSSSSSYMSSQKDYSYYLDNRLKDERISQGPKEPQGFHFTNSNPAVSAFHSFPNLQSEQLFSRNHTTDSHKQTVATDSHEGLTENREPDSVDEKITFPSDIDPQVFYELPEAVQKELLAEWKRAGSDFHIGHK
#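 Pol iota at 10 nM preincubated 15 min with compounds at room temperature; reaction started with fluorescent substrate, 50 nM final. Fluorescence read kinetically at 0 and 10 min; buffer-only wells as negative control.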
# Numbers stand for hits; – = inactive; ? = inconclusive; · = no result given; ! = not confirmed by another sample; [ ] = another dose, or the depositor's remark. This is a sample that favours compounds with a hit; in the whole collection about 2.4% have one here. Calls come from the whole dose curve; as a rule, active = well fitted curve in the direction sought with a large enough effect; inconclusive = small, poorly fitted or top-dose-only effect, or another doubt; inactive = no such curve, though single readings can be large; an effect the other way counts as inactive or inconclusive.
SMILES,Pol eta inh,L3MBTL1 block,Pol beta inh,POLK inh,Pol iota inh
Cc1cc(N/N=C/c2ccc(N(C)C)cc2)c2ccccc2n1,?,–,–,–,–
O=C(COC(=O)c1ccc([N+](=O)[O-])s1)c1ccc[nH]1,20µM,–,·,–,89.1µM
Cc1nn(-c2ccccc2)c(Cl)c1C(=O)NCc1cccs1,?,–,12.6µM,–,?
COc1cc(NC(=O)c2ccc([N+](=O)[O-])o2)ccc1NC(=O)c1ccco1,–,·,0.35µM,–,–
Cc1ccc(C(=O)Nc2cccc(C(F)(F)F)c2)cc1NC(=O)c1ccno1,–,·,–,–,–
CCN(CC)C(=O)COc1ccc(N(C)S(=O)(=O)c2ccc(NC(C)=O)cc2)cc1,–,–,–,–,–
O=[N+]([O-])c1ccc(N/N=C\c2cccnc2)nc1,?,–,–,–,–
O=[N+]([O-])c1cc(-c2nc(-c3ccccc3)no2)ccc1N1CCOCC1,–,·,–,–,–
Cc1cc(C)c2c(n1)sc1c(=O)n(-c3cc(Cl)ccc3C)nnc12,–,·,–,–,–
COc1ccc(-c2cc3c(=O)n(CC(=O)Nc4cc(F)ccc4F)ccn3n2)cc1OC,·,·,–,–,–
CC(C)C(N)C(=O)NC(Cc1c[nH]c2ccccc12)C(=O)O (configuration not stated),·,·,·,–,·
O=C(C[N+]12CN3CN(CN(C3)C1)C2)c1ccc(O)c(O)c1,·,·,·,3.16µM,10µM
O=C(Nc1nnc(C23CC4CC(CC(C4)C2)C3)s1)c1ccc(N2C(=O)CCC2=O)cc1,?,?,10µM,–,?
COc1ccc(/C=C(\C#N)c2nc3ccccc3[nH]2)cc1O,79.4µM,–,25.1µM,–,?
O=[N+]([O-])c1cc(C(F)(F)F)cc([N+](=O)[O-])c1Sc1n[nH]c(C(F)(F)F)n1,–,–,–,–,25.1µM
COc1ccccc1N(C(=O)CCl)c1cn(C(C)=O)c2ccccc12,44.7µM,–,–,–,–
N#Cc1ccc(CN2CCN(C(=O)CNS(=O)(=O)c3ccc4c(c3)OCCCO4)CC2)cc1,–,–,·,–,–
COc1ccc(NC(=O)CSc2ccc(-c3ccco3)nn2)cc1,?,·,31.6µM,–,?
COc1ccc(OC)c(/C=c2\sc3nc(-c4cccs4)nn3c2=O)c1,?,–,?,–,–
COc1ccc(-c2cc(C(=O)N3CCCCCC3)c3ccccc3n2)c(OC)c1,?,·,22µM,–,79µM
CN(C)Cc1cc(O)c(CN(C)C)cc1O,79µM,3.2µM,10µM,16µM,7.1µM
O=C(/C=C/c1ccc([N+](=O)[O-])cc1)/C=C/c1ccco1,·,·,10µM,·,·
Oc1ccc(/C=N/Nc2cc(N3CCOCC3)nc(N3CCOCC3)n2)cc1,–,·,·,–,?
COc1ccc2ccc3c(c2c1)N=CC1(O3)N(C)c2ccccc2C1(C)C (configuration not stated),–,32µM,?,–,5µM
Cc1ccc2c(CC(=O)N3CCN(S(=O)(=O)c4ccc5c(c4)OCCO5)CC3)coc2c1,–,–,–,–,–
SMILES,Pol eta inh,L3MBTL1 block,Pol beta inh,POLK inh,Pol iota inh
Cc1cc(C(F)(F)F)c(C#N)c(SCC(=O)Nc2nc3cc(Br)ccc3s2)n1,–,–,?,–,–
CCOC(=O)c1cnn2c(N)c(C#N)nnc12,?,–,–,–,89µM
Cc1ccc(S(=O)(=O)N2CCOCC2)cc1NC(=O)CSc1nnnn1C1CC1,–,·,·,·,·
CC1CC=CC2C1C(=O)N(Cc1ccccc1)C2c1ccc(Br)cc1F (configuration not stated),·,·,·,–,–
COc1ccc(C(=O)C2C(=O)C(=O)N(Cc3ccco3)C2c2cccs2)cc1 (configuration not stated),·,·,·,–,?
CCn1c(CSc2n[nH]c(N)n2)nc2cc(C(=O)O)ccc21,?,–,?,–,50.1µM
COc1ccc(OCC(=O)Nc2ccc3c(c2)nc(CCn2ccccc2=O)n3C)cc1,–,·,?,–,56µM
CN1/C(=C/c2cc[n+](C)c3ccccc23)C=Cc2ccccc21,–,·,32µM,–,–
COc1ccc(CCn2c(N)c(C#N)c3nc4ccccc4nc32)cc1OC,?,–,–,–,–
CCOC(=O)N/N=C(C)/C=C/c1ccccc1,–,–,–,?,?
O=C(OCc1cn([C@H]2CN(C(=O)C3CCCCC3)[C@@H](c3ccccc3)C[C@@H]2O)nn1)c1ccccc1,–,·,·,·,·
Cc1nc2ccccn2c1C(=O)N/N=C/c1ccc([N+](=O)[O-])cc1,–,–,–,–,–
Nc1ccc2c(c1)[nH]c(=O)c1cc(N)ccc12,–,·,·,·,·
COc1ccc(-n2nc3cc(C)c(N)c(Br)c3n2)cc1,–,–,–,–,25.1µM
CCOC(=O)Cc1csc(NC(=O)c2sc3nc4cc(C)ccc4cc3c2N)n1,?,–,–,–,–
Cc1ccc2c(=O)cc(C(=O)Nc3ccc(S(=O)(=O)N(C)Cc4ccccc4)cc3)oc2c1C,–,·,–,–,–
COc1cc(/C=C/c2cccc[n+]2C)ccc1OCC(=O)Nc1ccccc1,?,·,16µM,–,?
CCCNC(=O)c1ccc(Cn2cc(C(F)(F)F)ccc2=O)cc1,–,–,–,–,89µM
CCCN(CC(=O)Nc1ccccc1C)C(=O)Cc1c(C)nc2ccccc2c1C,?,–,·,–,79µM
O=C(c1c(F)c(F)c(F)c(F)c1F)N1CCN(Cc2ccc3c(c2)OCO3)CC1,–,·,·,–,–
Cc1cc(O)c(C=O)c2c1C(=O)Oc1c(C)c(O)c3c(c1O2)C(O)OC3=O (configuration not stated),·,·,·,10µM,·
Cc1cc(C)nc(SCCc2ccncc2)n1,–,–,–,–,22µM
Cn1c(SCC(=O)Nc2sc3c(c2C#N)CCC3)nnc1C1COc2ccccc2O1 (configuration not stated),?,–,1.8µM,–,?
Cc1nn(C)c(C)c1S(=O)(=O)N(CC(=O)NCCc1ccccc1)c1ccc(C(C)C)cc1,–,·,–,–,?
CC(C)c1nn2c(=O)cc(COC(=O)c3ccccc3Cl)nc2s1,–,·,–,–,–
